# Assay results from PubChem BioAssay (Tox21).
# A number with no mark means an inactive call. Inconclusive results are not listed. Where a call stands in place of a potency, no number is given. Calls of active or inactive are those of the source. Unless noted, calls come from the whole dose curve.
# Assays:
# [1] = Nuclear factor erythroid 2-related factor 2/antioxidant responsive element (Nrf2/ARE) small molecule agonists: qHTS cell viability counter screen in human keratinocytes (AID 1919968; active = well fitted curve in the direction sought with a large enough effect in the repeat runs; an effect the other way counts as inactive or inconclusive; note: nearly all actives have a fitted effect of over 55% in size; note: potency is the fitted concentration of half-maximal effect)
# In short: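 Seed 1,500 KeratinoSens cells per well, then incubate 5 h at 37 C/5% CO2. Add compounds in DMSO and incubate 23 h. Add CellTiter-Fluor, wait 1 h and read fluorescence.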
# [2] = Nuclear factor erythroid 2-related factor 2/antioxidant responsive element (Nrf2/ARE) small molecule agonists: luciferase reporter gene qHTS assay in human keratinocytes (AID 1919969); note: nearly all actives have a fitted effect of over 35% in size
# [3] = biological target: Gonadotropin-releasing hormone receptor (Homo sapiens) (UniProt P30968); test: Human gonadotropin-releasing hormone receptor (GnRHR) small molecule agonists, calcium flux assay in GnRHR-HEK293 cells (AID 1920063); note: nearly all actives have a fitted effect of over 35% in size
# Sequence of Gonadotropin-releasing hormone receptor (Homo sapiens) (P30968 whole entry, looked up): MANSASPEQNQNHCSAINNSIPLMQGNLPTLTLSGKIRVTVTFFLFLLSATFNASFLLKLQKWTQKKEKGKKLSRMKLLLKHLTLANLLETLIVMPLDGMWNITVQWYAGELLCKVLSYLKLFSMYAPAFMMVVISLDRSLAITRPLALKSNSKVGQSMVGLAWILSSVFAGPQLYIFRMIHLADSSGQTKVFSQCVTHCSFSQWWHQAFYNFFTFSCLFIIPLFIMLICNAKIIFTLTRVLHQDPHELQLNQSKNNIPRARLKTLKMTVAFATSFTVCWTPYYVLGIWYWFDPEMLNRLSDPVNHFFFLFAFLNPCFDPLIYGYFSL
# In short: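 Cells: HEK293 stably expressing human GnRHR. Steps: overnight (18 h) culture, 1 h calcium dye loading at 37 C, compound addition, kinetic fluorescence read at 480/540 nm. Each compound tested at 15 concentrations in triplicate.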
# [4] = biological target: KiSS-1 receptor (Homo sapiens) (UniProt Q969F8); test: Human kisspeptin (KISS1R) small molecule agonists, calcium flux assay in KISS1R-HEK293 cells (AID 1920064; active = well fitted curve in the direction sought with a large enough effect in the repeat runs; an effect the other way counts as inactive or inconclusive)
# Sequence of KiSS-1 receptor (Homo sapiens) (Q969F8 whole entry, looked up): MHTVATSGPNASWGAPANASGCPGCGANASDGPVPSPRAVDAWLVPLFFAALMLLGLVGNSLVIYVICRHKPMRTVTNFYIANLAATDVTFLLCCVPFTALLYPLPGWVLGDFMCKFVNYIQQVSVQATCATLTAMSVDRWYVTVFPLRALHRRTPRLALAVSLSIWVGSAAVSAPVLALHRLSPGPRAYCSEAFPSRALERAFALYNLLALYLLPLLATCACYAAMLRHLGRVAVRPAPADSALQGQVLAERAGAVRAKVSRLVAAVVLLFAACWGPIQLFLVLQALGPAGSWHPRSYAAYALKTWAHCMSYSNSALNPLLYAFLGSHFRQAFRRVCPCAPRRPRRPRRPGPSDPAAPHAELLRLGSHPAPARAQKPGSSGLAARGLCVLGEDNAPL
# In short: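 Cells plated and incubated 18 h; dye added, 1 h at 37 C; compounds in DMSO pinned in; signal read at 480/540 nm every second for 3 min. Each compound tested at 15 concentrations in triplicate.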
# [5] = G protein-coupled receptor (GPCR) small molecule agonists, calcium flux assay: HEK293 wild type cell line counter screen (AID 1920065)
# In short: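 Counter-screen of the Tox21 10K library for non-specific calcium release: dye-loaded cells received compounds in DMSO and were monitored by kinetic fluorescence (480/540 nm, 3 min). Fifteen concentrations, run in triplicate.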
# [6] = p53 small molecule agonists, cell-based qHTS assay with human liver microsomes (AID 1963577);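 note: p53 response element beta-lactamase reporter cells with liver microsomes plus NADPH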
# In short: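 In this qHTS, p53 response-element beta-lactamase cells receive test compound together with a microsome/NADPH activating system (0.5 mg/mL final each) and are incubated 16 h at 37 C before LiveBLAzer fluorescence detection.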
# [7] = p53 small molecule agonists, cell-based qHTS assay with rat liver microsomes (AID 1963578)
# In short: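 Agonist mode in p53RE-bla reporter cells, with compounds co-incubated 16 h at 37 C alongside 0.5 mg/mL rat liver microsomes and 0.5 mg/mL NADPH (final), followed by a 2 h LiveBLAzer detection step.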
# [8] = p53 small molecule agonists, cell-based qHTS assay with human liver microsomes: qHTS cell viability counter screen (AID 1963579); note: nearly all actives have a fitted effect of over 45% in size
# In short: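 Metabolically activated exposure: compounds, human liver microsomes and NADPH (0.5 mg/mL final apiece) were added to p53RE-bla cells seeded 5 h earlier, left 16 h at 37 C, and then assessed for viability by CellTiter-Glo luminescence.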
# [9] = p53 small molecule agonists, cell-based qHTS assay with rat liver microsomes: qHTS cell viability counter screen (AID 1963580); note: nearly all actives have a fitted effect of over 45% in size; note: potency is the fitted concentration of half-maximal effect
# In short: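 Viability is assessed in parallel with the p53 reporter read: HCT-116 p53RE-bla cells receive compounds plus rat microsomes and NADPH (0.5 mg/mL final apiece), incubate 16 h at 37 C, and then CellTiter-Glo luminescence is recorded.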
# [10] = p53 small molecule agonists, cell-based qHTS assay: qHTS cell viability counter screen (AID 1963581); note: nearly all actives have a fitted effect of over 45% in size; note: potency is the fitted concentration of half-maximal effect
# In short: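 Cells: HCT-116 with p53 response element-driven beta-lactamase. Treatment: 16 h, 37 C, compounds in DMSO. Read: CellTiter-Glo luminescence after 30 min RT.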
# [11] = p53 small molecule agonists, cell-based qHTS assay (AID 1963582; active = well fitted activation curve with a large enough effect in the signal ratio in the repeat runs, not every such curve was filed as active; the % refers to the signal ratio; note: potency is the fitted concentration of half-maximal effect)
# In short: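 Quantitative HTS in p53RE-bla cells: after a 5 h settling period, compounds delivered in DMSO were left on cells for 16 h at 37 C, and reporter induction was measured as fluorescence following 2 h substrate loading.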
# [12] = biological target: 5-hydroxytryptamine receptor 2A (Homo sapiens) (UniProt P28223); test: 5-hydroxytryptamine receptor 2A (HTR2A) small molecule antagonists, cell-based qHTS assay (AID 1963586); note: nearly all actives have a fitted effect of over 45% in size
# Sequence of 5-hydroxytryptamine receptor 2A (Homo sapiens) (P28223 whole entry, looked up): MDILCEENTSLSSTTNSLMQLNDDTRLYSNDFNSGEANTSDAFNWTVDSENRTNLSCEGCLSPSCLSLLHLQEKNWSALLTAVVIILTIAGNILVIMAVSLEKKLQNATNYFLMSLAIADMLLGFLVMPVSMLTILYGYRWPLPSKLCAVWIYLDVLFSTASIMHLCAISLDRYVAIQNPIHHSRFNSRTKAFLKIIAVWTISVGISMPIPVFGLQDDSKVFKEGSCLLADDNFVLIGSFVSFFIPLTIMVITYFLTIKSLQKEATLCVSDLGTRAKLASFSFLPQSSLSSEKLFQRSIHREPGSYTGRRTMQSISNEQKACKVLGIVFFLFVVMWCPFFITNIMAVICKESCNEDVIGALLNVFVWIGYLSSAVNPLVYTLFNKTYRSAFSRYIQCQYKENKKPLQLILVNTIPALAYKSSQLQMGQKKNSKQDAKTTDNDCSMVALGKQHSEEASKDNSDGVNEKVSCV
# In short: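 Antagonist-mode intracellular calcium assay: DOI (4 nM) added after 5 min compound pre-incubation at room temperature to dye-loaded HTR2A-CHO cells. Fluorescence followed for 3 min, sampled every second.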
# [13] = biological target: Muscarinic acetylcholine receptor M1 (Homo sapiens) (UniProt P11229); test: Cholinergic receptor muscarinic 1 (CHRM1) small molecule antagonists, cell-based qHTS assay (AID 1963588); note: nearly all actives have a fitted effect of over 40% in size; note: potency is the fitted concentration of half-maximal effect
# Sequence of Muscarinic acetylcholine receptor M1 (Homo sapiens) (P11229 whole entry, looked up): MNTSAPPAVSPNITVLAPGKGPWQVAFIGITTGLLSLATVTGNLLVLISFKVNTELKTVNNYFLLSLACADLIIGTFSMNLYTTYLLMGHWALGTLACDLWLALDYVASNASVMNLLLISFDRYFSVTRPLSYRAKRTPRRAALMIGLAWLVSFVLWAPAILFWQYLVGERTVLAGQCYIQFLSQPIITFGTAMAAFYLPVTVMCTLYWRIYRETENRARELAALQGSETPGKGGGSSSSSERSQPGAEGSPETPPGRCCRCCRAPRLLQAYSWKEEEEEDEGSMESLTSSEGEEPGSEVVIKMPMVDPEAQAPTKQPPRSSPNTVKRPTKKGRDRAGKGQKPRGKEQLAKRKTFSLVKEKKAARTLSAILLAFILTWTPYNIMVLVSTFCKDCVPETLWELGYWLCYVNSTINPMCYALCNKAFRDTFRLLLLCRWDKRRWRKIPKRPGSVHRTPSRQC
# In short: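 CHRM1-CHO calcium-flux assay, antagonist mode. Cells were seeded 18 h, dye-loaded 1 h at 37 C and given compound for 5 min at RT, then acetylcholine was added at 50nM. FDSS fluorescence was read 3 min; 15 concentrations, three runs.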
# [14] = biological target: Muscarinic acetylcholine receptor M1 (Homo sapiens) (UniProt P11229); test: Cholinergic receptor muscarinic 1 (CHRM1) small molecule agonists, cell-based qHTS assay (AID 1963589); note: nearly all actives have a fitted effect of over 35% in size
# In short: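 Agonist-mode qHTS in CHO cells stably carrying human muscarinic M1. Intracellular calcium is tracked by fluorescence every second after compound transfer; each compound runs at 15 concentrations in three independent runs.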
# [15] = cAMP Responsive Elements (CRE) small molecule agonists, cell-based qHTS assay (AID 1963590)
# In short: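 Agonist mode qHTS in CRE-bla HEK 293T cells: compounds dosed from DMSO for 3 h at 37 C/5% CO2, followed by LiveBLAzer B/G FRET substrate for 2 h at room temperature.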
# [16] = biological target: Beta-2 adrenergic receptor (Homo sapiens) (UniProt P07550); test: Adrenergic beta2 receptor (ADRB2) small molecule antagonists, cell-based qHTS assay (AID 1963592); note: series mostly up to about 92 µM; nearly all actives have a fitted effect of over 50% in size
# Sequence of Beta-2 adrenergic receptor (Homo sapiens) (P07550 whole entry, looked up): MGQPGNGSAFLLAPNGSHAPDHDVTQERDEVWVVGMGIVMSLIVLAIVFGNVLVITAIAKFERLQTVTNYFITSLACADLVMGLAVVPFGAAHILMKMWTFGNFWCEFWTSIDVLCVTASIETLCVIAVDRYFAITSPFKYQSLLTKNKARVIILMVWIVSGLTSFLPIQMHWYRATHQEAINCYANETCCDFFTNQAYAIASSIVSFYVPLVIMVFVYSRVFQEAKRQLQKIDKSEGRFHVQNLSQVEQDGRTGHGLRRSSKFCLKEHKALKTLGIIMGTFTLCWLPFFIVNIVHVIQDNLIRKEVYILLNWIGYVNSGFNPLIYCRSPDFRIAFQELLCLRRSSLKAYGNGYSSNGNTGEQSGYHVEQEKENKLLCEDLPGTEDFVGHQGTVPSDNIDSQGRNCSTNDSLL
# In short: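 Cells (CHO, stable ADRB2 overexpression) incubated 18-20hr at 37C; compounds added from DMSO; agonist mix (1nM isoproterenol, 100uM IBMX, 25uM Ro-20-1724) added; 0.5hr RT; d2-cAMP and anti-cAMP-cryptate added; 1hr RT; 665/615 nm read.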
# [17] = biological target: D(2) dopamine receptor (Homo sapiens) (UniProt P14416); test: Dopamine D2 receptor (DRD2) small molecule antagonists, cell-based qHTS assay (AID 1963595; active = well fitted inhibition curve with a large enough effect in the signal ratio in the repeat runs, with a control signal flat; the % refers to the signal ratio)
# Sequence of D(2) dopamine receptor (Homo sapiens) (P14416 whole entry, looked up): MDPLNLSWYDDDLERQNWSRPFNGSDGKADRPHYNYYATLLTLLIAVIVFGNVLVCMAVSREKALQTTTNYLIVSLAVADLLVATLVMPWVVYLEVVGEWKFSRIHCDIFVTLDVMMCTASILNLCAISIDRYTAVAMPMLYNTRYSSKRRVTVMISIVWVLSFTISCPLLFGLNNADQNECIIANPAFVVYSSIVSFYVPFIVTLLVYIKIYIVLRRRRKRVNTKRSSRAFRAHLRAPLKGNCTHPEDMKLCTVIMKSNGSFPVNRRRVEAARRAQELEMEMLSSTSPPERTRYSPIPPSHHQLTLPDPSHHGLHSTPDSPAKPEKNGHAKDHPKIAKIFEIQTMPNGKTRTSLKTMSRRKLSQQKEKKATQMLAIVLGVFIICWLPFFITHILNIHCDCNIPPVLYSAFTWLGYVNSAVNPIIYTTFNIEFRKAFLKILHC
# In short: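 DRD2-HEK293; 0.1 mM Ro20-1724; cpd 10 min RT; NKH477 200 nM + quinpirole 12 nM, 30 min RT; HTRF cAMP (cAMP-d2/anti-cAMP cryptate), 665/620 nm ratio after 1 h.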
# [18] = biological target: D(2) dopamine receptor (Homo sapiens) (UniProt P14416); test: Dopamine D2 receptor (DRD2) small molecule agonists, cell-based qHTS assay (AID 1963594); note: nearly all actives have a fitted effect of over 35% in size
# In short: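 HEK293 cells stably expressing human DRD2, pre-treated with PDE inhibitor Ro20-1724 (0.1 mM final) and compound 10 min at room temperature, then stimulated with NKH477 (200nM […]) for 30 min. cAMP read by HTRF (665/620 nm).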
# [19] = biological target: 5-hydroxytryptamine receptor 2A (Homo sapiens) (UniProt P28223); test: 5-hydroxytryptamine receptor 2A (HTR2A) small molecule agonists, cell-based qHTS assay (AID 1963587); note: nearly all actives have a fitted effect of over 30% in size
# In short: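 CHO cells stably expressing human HTR2A, plated 18 h, loaded with calcium dye 1 h at 37 C. Agonist mode: compounds added and intracellular calcium fluorescence recorded kinetically for 2 min at 1 sec intervals.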
# [20] = cAMP Responsive Elements (CRE) small molecule antagonists, cell-based qHTS assay (AID 1963591; active = well fitted inhibition curve with a large enough effect in the signal ratio in the repeat runs, not every such curve was filed as active; the % refers to the signal ratio)
# In short: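 Antagonist mode: test compounds are co-incubated with the adenylyl cyclase activator NKH477 (0.25 uM final) on CRE-bla HEK293T cells for 3 h at 37 °C, followed by LiveBLAzer substrate loading.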
SMILES,Potency [1],Potency [2],Potency [3],outcome [4],outcome [5],Potency [6],Potency [7],Potency [8],Potency [9],Potency [10],Potency [11],Potency [12],Potency [13],Potency [14],Potency [15],Potency [16],Potency [17],Potency [18],Potency [19],Potency [20]
CCOC(=O)/C=C/C(=O)OCC,inactive,inactive,inactive,inactive,inactive,inactive,inactive,inactive,inactive,inactive,inactive,inactive,inactive,inactive,inactive,inactive,inactive,–,–,–
CC1CC(C)C(=O)C1=O (stereo not given),inactive,inactive,inactive,inactive,inactive,inactive,inactive,inactive,inactive,inactive,inactive,inactive,inactive,inactive,inactive,inactive,inactive,inactive,–,–
C1=C\CC/C=C\CC/1,inactive,inactive,inactive,inactive,inactive,inactive,inactive,inactive,inactive,inactive,inactive,–,inactive,inactive,inactive,inactive,inactive,inactive,inactive,inactive
CC(CN1CC(=O)NC(=O)C1)N1CC(=O)NC(=O)C1 (stereo not given),inactive,inactive,inactive,inactive,inactive,inactive,inactive,inactive,inactive,inactive,19.9 µM (active),–,inactive,inactive,inactive,inactive,–,inactive,inactive,inactive
CCN(CC)CCOc1ccc(C(O)(Cc2ccc(Cl)cc2)c2ccc(C)cc2)cc1 (stereo not given),26.6 µM (active),inactive,inactive,inactive,inactive,inactive,inactive,inactive,inactive,19.9 µM (active),inactive,inactive,–,–,–,inactive,inactive,inactive,–,–
CC(C)(C)C(=O)Oc1ccc(S(=O)(=O)Nc2ccccc2C(=O)NCC(=O)O)cc1,inactive,inactive,inactive,inactive,inactive,inactive,inactive,inactive,inactive,inactive,inactive,–,inactive,inactive,inactive,inactive,inactive,inactive,inactive,inactive
O=C(OC1C[C@H]2CC[C@@H](C1)[N+]21CCCC1)C(O)(c1ccccc1)c1ccccc1 (stereo not given in full),inactive,inactive,inactive,inactive,inactive,inactive,inactive,inactive,inactive,inactive,inactive,–,0.0015 µM (active),inactive,inactive,inactive,inactive,inactive,inactive,inactive
CC(=O)O[C@H]1CC[C@@]2(C)C(=CC[C@@H]3[C@@H]2CC[C@]2(C)C(C(C)=O)=CC[C@@H]32)C1,inactive,inactive,inactive,inactive,inactive,inactive,inactive,inactive,inactive,inactive,inactive,–,inactive,inactive,inactive,inactive,inactive,–,inactive,inactive
COc1cccc(-c2ccc(/C=C\CN3CCCCCC3)cc2Cl)c1,38.4 µM (active),inactive,inactive,inactive,inactive,inactive,inactive,inactive,40.6 µM (active),inactive,inactive,inactive,0.836 µM (active),inactive,–,inactive,–,–,–,–
Cc1cc(NC(=O)C2=C(O)c3ccccc3S(=O)(=O)N2C)no1,inactive,inactive,inactive,inactive,inactive,inactive,inactive,inactive,inactive,inactive,inactive,–,inactive,inactive,inactive,inactive,inactive,inactive,inactive,inactive
N#CCC(=O)NN,inactive,inactive,inactive,inactive,inactive,inactive,inactive,inactive,inactive,inactive,inactive,–,inactive,inactive,inactive,inactive,inactive,inactive,inactive,inactive
CCCCCCCC/C=C\CCCCCCCC(=O)OC[C@@H](O)[C@H]1OC[C@H](O)[C@H]1O,inactive,inactive,inactive,inactive,inactive,inactive,inactive,inactive,inactive,inactive,inactive,–,inactive,inactive,inactive,inactive,–,–,inactive,inactive
COCCc1ccccn1,inactive,inactive,inactive,inactive,inactive,inactive,inactive,inactive,inactive,inactive,inactive,–,inactive,inactive,inactive,inactive,inactive,inactive,inactive,inactive
CCCCCCCCC(C)=O,inactive,inactive,inactive,inactive,inactive,inactive,inactive,inactive,inactive,inactive,inactive,inactive,inactive,inactive,inactive,inactive,inactive,inactive,–,–
